{"source": "paper PMC4336329", "about": "(PLoS ONE, 2015)", "note": "Hit rate of the full screen: of about 310,000 compounds, about 14,000 (4.5%) showed an effect of 50% or more. Effects have a minus sign here. This is one part of a sample in which strong results are shown more often than they occur.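 Also: peak tail current of the secondary pulse compared with the same well before compound.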", "data": [{"molecular_target": "human ether-à-go-go-related gene (hERG) potassium channel (human, UniProt Q12809)", "sequence (Q12809 whole entry, looked up)": "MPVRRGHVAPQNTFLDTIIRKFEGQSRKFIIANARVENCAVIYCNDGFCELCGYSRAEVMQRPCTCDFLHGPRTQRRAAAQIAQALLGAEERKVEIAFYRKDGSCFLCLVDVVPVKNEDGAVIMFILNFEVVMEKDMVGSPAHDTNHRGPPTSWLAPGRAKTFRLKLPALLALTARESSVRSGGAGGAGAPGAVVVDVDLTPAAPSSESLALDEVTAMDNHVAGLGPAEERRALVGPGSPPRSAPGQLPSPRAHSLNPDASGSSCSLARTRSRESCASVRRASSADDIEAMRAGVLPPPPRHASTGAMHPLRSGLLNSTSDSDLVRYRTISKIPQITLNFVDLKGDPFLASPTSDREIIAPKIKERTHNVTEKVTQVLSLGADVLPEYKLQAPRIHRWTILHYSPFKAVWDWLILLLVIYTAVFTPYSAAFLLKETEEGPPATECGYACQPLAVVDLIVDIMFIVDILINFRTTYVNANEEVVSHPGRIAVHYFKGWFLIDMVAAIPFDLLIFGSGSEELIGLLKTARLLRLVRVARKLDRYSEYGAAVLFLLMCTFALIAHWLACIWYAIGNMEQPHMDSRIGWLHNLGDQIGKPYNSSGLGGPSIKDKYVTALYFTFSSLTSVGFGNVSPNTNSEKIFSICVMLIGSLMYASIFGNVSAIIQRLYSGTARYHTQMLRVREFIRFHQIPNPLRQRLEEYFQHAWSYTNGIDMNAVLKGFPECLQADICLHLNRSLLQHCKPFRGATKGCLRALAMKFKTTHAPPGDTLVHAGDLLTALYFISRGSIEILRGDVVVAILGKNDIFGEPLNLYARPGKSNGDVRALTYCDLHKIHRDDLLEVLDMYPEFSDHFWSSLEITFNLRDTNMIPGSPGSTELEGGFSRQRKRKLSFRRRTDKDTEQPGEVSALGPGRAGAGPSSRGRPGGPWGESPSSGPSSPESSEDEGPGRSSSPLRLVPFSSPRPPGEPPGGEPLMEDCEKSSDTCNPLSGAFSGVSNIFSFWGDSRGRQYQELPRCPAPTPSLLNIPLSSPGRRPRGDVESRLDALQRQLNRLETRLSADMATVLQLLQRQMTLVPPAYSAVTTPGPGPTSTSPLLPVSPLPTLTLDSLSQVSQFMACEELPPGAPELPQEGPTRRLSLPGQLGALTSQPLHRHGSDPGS", "experiment": "primary screen, population patch clamp on CHO cells stably expressing hERG; higher = less effect of the substance", "units": {"hERG current change (%, negative = inhibition) at 10uM": "%"}, "values": [{"smiles": "OCCC1CN(Cc2cccn2-c2ccccn2)CCN1C1CCCC1", "note": "(stereo not shown)", "hERG current change (%, negative = inhibition) at 10uM": -18.9}, {"smiles": "CCOCC(=O)Nc1c(C(=O)N2CCN(c3ncccn3)CC2)oc2ccccc12", "hERG current change (%, negative = inhibition) at 10uM": -21.4}, {"smiles": "Cc1c(NC(=O)C(C)n2cc([N+](=O)[O-])cn2)c(=O)n(-c2ccccc2)n1C", "note": "(stereo not shown)", "hERG current change (%, negative = inhibition) at 10uM": 19.4}, {"smiles": "Cc1ccc(CONC(=O)c2ccc(OC(F)F)cc2)cc1", "hERG current change (%, negative = inhibition) at 10uM": -30.9}, {"smiles": "Cc1sc2nc(C3CCCCC3)nc(SCC(=O)N3CC(=O)Nc4ccccc43)c2c1C", "hERG current change (%, negative = inhibition) at 10uM": 52.8}, {"smiles": "C=CCn1c(Oc2ccc(C=O)cc2OCC)nc2c1c(=O)n(C)c(=O)n2C", "hERG current change (%, negative = inhibition) at 10uM": 24.4}, {"smiles": "O=C(c1oc(=O)c2ccccc2c1-c1ccccc1)N1CCOCC1", "hERG current change (%, negative = inhibition) at 10uM": -24.6}, {"smiles": "FC(F)(F)Oc1ccc(NC2=NCCCS2)cc1", "hERG current change (%, negative = inhibition) at 10uM": -24.4}, {"smiles": "CCSc1nnc2c(Cl)cc(Cl)cn12", "hERG current change (%, negative = inhibition) at 10uM": 5.28}, {"smiles": "Cc1cccc(Cn2nc(C(C)(C)C)cc2C(=O)Nc2ccc(F)cc2)c1", "hERG current change (%, negative = inhibition) at 10uM": 14.8}, {"smiles": "CCOC(=O)CN1C(=O)C(Sc2n[nH]c(-c3cccc(C)c3)n2)CCc2ccccc21", "note": "(stereo not shown)", "hERG current change (%, negative = inhibition) at 10uM": 6.35}, {"smiles": "COc1cccc(CN2CC(C(=O)NCCSc3nnnn3C)CCC2=O)c1", "note": "(stereo not shown)", "hERG current change (%, negative = inhibition) at 10uM": 18}, {"smiles": "O=C(/C=C/c1ccccc1)NCCN1CCOCC1", "hERG current change (%, negative = inhibition) at 10uM": 20.6}, {"smiles": "CCCOc1ccc(N2C(=O)CC(N(CCc3ccc(OC)c(OC)c3)C(=O)c3ccccc3)C2=O)cc1", "note": "(stereo not shown)", "hERG current change (%, negative = inhibition) at 10uM": -74.9}, {"smiles": "C/C(CC(=O)NC1CCCCCC1)=N\\NC(=O)c1cnccn1", "hERG current change (%, negative = inhibition) at 10uM": 2.01}, {"smiles": "COc1cc(C2c3c(-c4ccccc4)n[nH]c3C(=O)N2c2ccc(C(=O)O)cc2)ccc1O", "note": "(stereo not shown)", "hERG current change (%, negative = inhibition) at 10uM": 8.38}, {"smiles": "COc1ccc(CN2C3CCC2CC(NC(=O)c2cc(OC)c(OC)c(OC)c2)C3)cc1", "note": "(stereo not shown)", "hERG current change (%, negative = inhibition) at 10uM": -31.6}, {"smiles": "Cn1c(N)c(C(=O)COC(=O)COc2ccc(Br)cc2)c(=O)n(C)c1=O", "hERG current change (%, negative = inhibition) at 10uM": -72.6}, {"smiles": "COc1ccccc1-n1c(O)c(C=NCc2ccccn2)c2ccccc2c1=O", "hERG current change (%, negative = inhibition) at 10uM": -8.58}, {"smiles": "Cc1ccc(C(C)C)c(OCC(=O)OCC(=O)c2c(N)n(C)c(=O)n(C)c2=O)c1", "hERG current change (%, negative = inhibition) at 10uM": 3.36}, {"smiles": "CCOC(=O)c1c(CN(C)C)oc2cc(CN(C)C)c(O)c(CSc3ccccc3)c12.Cl", "hERG current change (%, negative = inhibition) at 10uM": -19.3}, {"smiles": "CC(C)(C)NC(=O)C(c1ccc(O)cc1)N(C(=O)CCC(=O)Nc1nccs1)c1cccc(F)c1", "note": "(stereo not shown)", "hERG current change (%, negative = inhibition) at 10uM": 16.8}, {"smiles": "CCOc1c(N2CCCCC2)c(=O)c1=O", "hERG current change (%, negative = inhibition) at 10uM": 0.507}, {"smiles": "O=S1(=O)CCS(=O)(=O)C1c1ccccc1", "hERG current change (%, negative = inhibition) at 10uM": -1.95}, {"smiles": "COc1ccc(C(=O)NC(C)c2ccc(-n3ccnc3)cc2)c(OC)c1", "note": "(stereo not shown)", "hERG current change (%, negative = inhibition) at 10uM": -53.8}, {"smiles": "COc1ccc(OC)c(CN2CCN(C(=O)CNC(=O)c3cc(C)cc(C)c3)CC2)c1", "hERG current change (%, negative = inhibition) at 10uM": -42.7}, {"smiles": "c1cncc(-c2nc(NCc3ccco3)c3ccccc3n2)c1", "hERG current change (%, negative = inhibition) at 10uM": -5.1}, {"smiles": "COc1ccc(CNC(=O)c2n[nH]c3ccccc23)cc1OC", "hERG current change (%, negative = inhibition) at 10uM": 11.6}, {"smiles": "Cl.O=C(COc1ccc(Cl)cc1)N(c1ccc(Cl)cc1)C1CN2CCC1CC2", "note": "(stereo not shown)", "hERG current change (%, negative = inhibition) at 10uM": -65.1}, {"smiles": "CCC(C)NC(=O)C1CCN(S(=O)(=O)N2CCOCC2)CC1", "note": "(stereo not shown)", "hERG current change (%, negative = inhibition) at 10uM": 22.8}, {"smiles": "CCN(CC)CCCNC(=O)c1cc(-c2ccc(O)cc2)on1", "hERG current change (%, negative = inhibition) at 10uM": -37.3}, {"smiles": "O=C(C[n+]1cn(C(F)F)c2ccccc21)c1ccc(Br)cc1.[Br-]", "hERG current change (%, negative = inhibition) at 10uM": -9.95}, {"smiles": "O=C(c1ccc(F)cc1)C1CCN(C(=O)NCc2ccccc2)CC1", "hERG current change (%, negative = inhibition) at 10uM": -6.67}, {"smiles": "N#CCc1c(C#N)c(N)nc(N2CCN(c3ccc(F)cc3)CC2)c1C#N", "hERG current change (%, negative = inhibition) at 10uM": -63.9}, {"smiles": "CCOC(=O)c1sc(=S)n(C)c1NC(=O)c1ccc(C(C)(C)C)cc1", "hERG current change (%, negative = inhibition) at 10uM": 11.8}, {"smiles": "CCN(CC(=O)NCc1ccc(Cl)cc1)C(=O)CSc1ccccc1", "hERG current change (%, negative = inhibition) at 10uM": -65.6}, {"smiles": "O=C(Cn1ccccc1=O)Nc1ccc(Cl)c(S(=O)(=O)N2CCCCC2)c1", "hERG current change (%, negative = inhibition) at 10uM": -79.4}, {"smiles": "CCCOC(=O)CSc1nc(N2CCOCC2)c2c(c1C#N)CC(C)(C)OC2", "hERG current change (%, negative = inhibition) at 10uM": -40.5}, {"smiles": "COC(=O)C1(Cc2cc(-c3ccc(Cl)cc3)no2)CCN(C(=O)OC(C)(C)C)CC1", "hERG current change (%, negative = inhibition) at 10uM": -22.8}, {"smiles": "COc1ccccc1N1CCN(C/C(C)=C/c2ccccc2)CC1", "hERG current change (%, negative = inhibition) at 10uM": -63.4}, {"smiles": "CNC(=O)NC(=O)CN1C(=O)NC2(CCOc3ccccc32)C1=O", "note": "(stereo not shown)", "hERG current change (%, negative = inhibition) at 10uM": 18.9}, {"smiles": "COc1ccc(C2C3=C(CC(C)(C)CC3=O)Oc3ncn(CC(C)C)c(=N)c32)cc1", "note": "(stereo not shown)", "hERG current change (%, negative = inhibition) at 10uM": -69.1}, {"smiles": "Cc1ccc2nc(-c3ccc(-c4cccc(Cl)c4)cc3)c(NCc3ccccc3)n2c1.O=C(O)C(F)(F)F", "hERG current change (%, negative = inhibition) at 10uM": -1.52}]}]}
